# According to PubChem BioAssay (NCI):
# This is part of a sample that, as a whole, favours compounds with a hit. Of some 83,000 tested, about 20% had one in any assay.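 Cell lines were cultured in 96-well plates, exposed to a single compound concentration, and assessed for percent growth 48 hours later.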 A number with no mark means an inactive call. Active and inactive are the calls of the source. Rule for the calls: active = growth percent below 10; inactive = the rest.
# System: MDA-MB-468 breast
# Assay: NCI-60 one-dose screen, 48 h (100 = growth as untreated, 0 = no growth, -100 = all killed)
# Settings: 10 µM unless noted
row,SMILES,growth
1,COC(=O)[C@]12CC[C@@H](C)[C@H](C)[C@@H]1C1=CC[C@@H]3[C@@]4(C)C(C=O)=C[C@@](C)(CO)C4=CC[C@@]3(C)[C@]1(C)CC2,20%
2,COc1ccc2[nH]cc(-c3nn4cc(-c5ccncc5)nc4s3)c2c1,29.2%
3,CCCCOc1nc2cc(Cl)ccc2cc1/C=C/c1cc(/C=C/c2cc3ccc(Cl)cc3nc2OCCCC)n(-c2ccccc2)n1,92%
4,C=C(C)[C@@H]1CCC[C@]2(C(=O)OC)CC[C@]3(C)[C@@H](CC[C@@H]4[C@@]5(C)CCCNC(C)(C)[C@@H]5CC[C@]43C)[C@@H]12,65.3%
5,O=c1cc(Cl)[nH]c(=O)[nH]1,101%
6,CN(C)CCCOc1ccc(C(=C(c2ccccc2)C2CCCC2)c2ccc(OCCCN(C)C)cc2)cc1,-78.9% (active)
7,O=[N+]([O-])c1ccc(/C(=C/c2ccccc2)[n+]2ccccc2)cc1,101%
8,C[C@H]1C(=O)C23CCC1C[C@@]21O[C@@H]2C(C)(C)C=CC(=O)C23COC1=O,102%
9,Clc1ccc(Nc2nnc(-c3ccc4c(c3)OCO4)o2)cc1,106%
10,Cc1c(C(N)=O)sc2c1C(=O)N(Cc1ccccc1)C1=NN=C(c3ccc(Cl)cc3)CN12,60.1%
11,ClC(Cl)c1nc(-c2cccnc2)n2nc(-c3ccccc3)cc2n1,-29.7% (active)
12,NC(=O)SCC(=O)Nc1ccc(S(N)(=O)=O)cc1,91.4%
13,Cc1ccc(C)c2c1C(=O)OC2=O,110%
14,CN(C)CCCn1c2c(c3cc(-c4ccco4)ccc3c1=O)C(=O)c1ccccc1-2,40.2%
15,CCCC1OC(c2ccc(C(C)C)cc2)OCC1CC (stereo not given),97.6%
16,O=C(Nc1ccc(CN2CCOCC2)c(C(F)(F)F)c1)c1nc2ccc3[nH]ncc3c2c2c1CCCC2,97.2%
17,CN(C)c1ccc(-c2cc(-c3c[nH]c4ccccc34)nc(N)c2C#N)cc1,39.7%
18,COc1ccc(-c2nc3ccc(-c4nc5ccc(N6CCN(c7ccccc7)CC6)cc5[nH]4)cc3[nH]2)cc1OC,-46.1% (active)
19,COc1ccc(-n2nnc(C(=O)O)c2-c2cc(OC)c(OC)c(OC)c2)cc1,102%
20,CN1C(=O)N2CN3CCCN(C3)CN3C(=S)NC1C23 (stereo not given),102%

row,SMILES,growth
1,O=C(Nc1ccccc1)c1sc(-c2cccc(C(F)(F)F)c2)cc1O,92.3%
2,C=CCn1c(SCC(=O)Nc2cccc(C(=O)/C=C/c3ccc(Cl)cc3)c2)nc2ccccc2c1=O,107%
3,COC(=O)c1cccc(NC(=O)c2ccc(-c3cccc(N)c3)o2)c1,99.7%
4,c1ccc(COc2ccc(Nc3ncnc4c3cnn4-c3ccccc3)cc2)cc1,93.1%
5,Cc1ccc(Oc2c(/C=N/NC(=O)Cn3c(=O)sc4ccccc43)c(C)nn2-c2ccccc2)cc1,41%
6,CCN(CC)Cc1cc(Nc2ccnc3cc(Cl)ccc23)cc(-c2ccc(Cl)cc2)c1O,5.28% (active)
7,Clc1ccc(Cc2nnc3sc(-c4cccnc4)nn23)cc1,94.2%
8,CC(C)C(/C=C/c1[nH]ncc1-c1cc(Cl)ccc1O)N1CCOCC1 (stereo not given),84.9%
9,Cc1cc(C(C)(CC(C)C)c2ccc(O)c(C)c2)ccc1O,103%
10,C=CC[n+]1c(/C=C/C=C2\N(C)c3ccccc3C2(C)C)sc2ccc(OC)cc21,-5.71% (active)
11,O=C(NNc1nc2cc(F)ccc2n2c(CO)ccc12)c1cnccn1,-14% (active)
12,CC(=O)O[C@@H]1/C=C/C(=O)N[C@@H](C)CCC/C=C/[C@@H]2CCC[C@H]21,101%
13,COc1ccc(-n2cc(-c3ccccc3)c3c(SCC(=O)N/N=C/c4ccc([N+](=O)[O-])cc4)ncnc32)cc1,98%
14,CNC(=O)c1cc(Oc2ccc3nc(NC(=O)c4ccc(CN5CCCN(C)CC5)c(C(F)(F)F)c4)sc3c2)ccn1,8.05% (active)
15,NNC(=O)CNC(=O)Nc1n[nH]c(=S)s1,111%
16,Nc1cc(-c2ccncc2)c[nH]c1=O,117%
17,Cc1cc(=NO)cc(C)n1O,98.1%
18,CN1CCN(c2cnc(C(=O)Nc3cc(F)cc4cccnc34)cn2)CC1,9.54% (active)
19,Cc1ccc2cc3c(NC(=O)c4cccnc4)nn(C)c3nc2c1,80.3%
20,Nc1c(C(=O)c2ccccc2)nnc2ncnn12,99.7%
